Compound activity: PubChem BioAssay, several laboratories
SKKanGAS inh: S. pyogenes SKKanGAS growth inhibitors in kanamycin, primary screen, streptokinase expression inhibitor project, SKKanGAS strain, BacTiter-Glo luminescence; inhibition, % at 7.5 µM; AID 1662, 2009; hit rate 1.3% among 300,000; 6 h;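 active means mean replicate score, as percent of positive control median, at least 50; inconclusive means mean below 50 but one replicate at or above 50; inactive means mean and every replicate below 50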;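 further: strain carries kanamycin resistance gene driven by streptokinase promoter and grows in 40 µg/ml kanamycin; loss of luminescence reflects streptokinase promoter inhibition or plain growth inhibition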
Platelet DG rel: inhibitors of platelet dense granule secretion, primary screen, cell-based, MLPCN, human platelets. human platelet-rich plasma, SFLLRN dense granule ATP release, luminescence. inhibition, %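 (compounds screened at 7.5 µM in platelet-rich plasma)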. AID 1663, 2009. hit rate 0.22% among 300,000;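 active means mean replicate score, as percent of positive control, at or above 50; inconclusive means mean below 50 but at least one replicate at or above 50; inactive means mean and every replicate below 50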
TPT1 inhibitor: Candida albicans TPT1 enzyme inhibitors, primary screen, biochemical, fluorescence polarization; tRNA 2'-phosphotransferase TPT1 (Candida albicans SC5314); recombinant caTPT1, FP RNA substrate dephosphorylation; inhibition, % at 5 µM; hit rate 0.81% among 300,000; AID 1962, 2009;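 active means inhibition above the mean of all tested compounds plus 3 SD, set per screening campaign, cut at about 24% in these data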
WT yeast gro inh: growth inhibition of WT strain, primary screen, mitochondrial fusion inhibitor project, WT and mutant strains, chemical genetic; mitochondrial fusion phenotypic screen; inhibition, % at 10 µM; hit rate 2.1% among 190,000; AID 1362, 2008; in the data active means inhibition above about 58%; tested in S. cerevisiae
PHOSPHO1 block: PubChem AID 1565. recombinant PHOSPHO1, absorbance phosphatase assay. inhibition, % at 13.3 µM. hit rate 1.1% among 290,000; in the data active means inhibition above about 60%
Target sequence (Q8TCT1 whole entry, looked up): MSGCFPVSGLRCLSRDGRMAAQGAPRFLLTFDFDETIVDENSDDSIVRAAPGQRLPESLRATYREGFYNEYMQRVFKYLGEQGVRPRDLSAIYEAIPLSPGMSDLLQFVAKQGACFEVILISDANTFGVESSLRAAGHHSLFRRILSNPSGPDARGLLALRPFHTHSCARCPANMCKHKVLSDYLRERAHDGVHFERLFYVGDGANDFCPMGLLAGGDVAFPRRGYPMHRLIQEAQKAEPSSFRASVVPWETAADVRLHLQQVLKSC
Rtt109 HAT inh: inhibitors of C. albicans Rtt109/Vps75 HAT, primary screen, biochemical, ThioGlo CoA-SH fluorescence, plate reader | Histone acetyltransferase RTT109 (Candida albicans (strain SC5314 / ATCC MYA-2876)), … | purified Rtt109/Vps75, 4 h | inhibition, % at 34.9 µM | hit rate 0.16% among 330,000 | AID 540336, 2011;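 active means inhibition of at least 50% in every replicate; inconclusive means best replicate reaches 50% inhibition but some replicates fall short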
Target sequence (Q5AAJ8 whole entry, looked up): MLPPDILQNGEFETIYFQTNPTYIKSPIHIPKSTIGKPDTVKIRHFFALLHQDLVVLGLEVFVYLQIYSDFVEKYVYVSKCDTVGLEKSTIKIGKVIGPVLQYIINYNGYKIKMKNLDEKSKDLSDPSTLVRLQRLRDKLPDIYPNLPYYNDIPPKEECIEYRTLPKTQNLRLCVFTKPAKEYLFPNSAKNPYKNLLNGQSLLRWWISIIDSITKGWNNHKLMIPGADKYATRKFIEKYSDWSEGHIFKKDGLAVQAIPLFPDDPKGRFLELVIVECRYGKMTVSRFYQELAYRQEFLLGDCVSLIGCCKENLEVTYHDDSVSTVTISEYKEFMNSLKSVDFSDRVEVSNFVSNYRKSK
Large screens that a line does not name were inactive; ! = a repeat was not active. Compounds with a hit are over-represented: about 3.9% of the library has one in this group of screens.

CC(=O)Nc1ccc2nc(NC(=O)c3cccs3)sc2c1	Platelet DG rel 86.3 (no result: WT yeast gro inh)
O=C(Nc1cccc(C(F)(F)F)c1)Oc1ccc(Cl)c2cccnc12	SKKanGAS inh 99 (no result: WT yeast gro inh)
O=C(NNC(=O)C1C2C=CC(C2)C1C(=O)O)c1ccccc1O (centres undefined)	none (no result: WT yeast gro inh)
COc1cc(/C=C/c2ccc3cccc(O)c3n2)cc(Cl)c1OC	SKKanGAS inh 107 (no result: WT yeast gro inh)
C=CCn1c(SCC(=O)NC2CCS(=O)(=O)C2)nnc1-c1cc2c(s1)CCC(CC)C2 (centres undefined)	none
O=C(CSc1nnc(NC2CC2)s1)c1ccc[nH]1	none (no result: SKKanGAS inh, Platelet DG rel, TPT1 inhibitor, WT yeast gro inh, PHOSPHO1 block)
O=C(O)/C=C/c1ccc2ccccc2n1	none
ClC(Cl)(c1nnnn1-c1ccccc1)c1nnnn1-c1ccccc1	WT yeast gro inh 88, Rtt109 HAT inh inconclusive (no result: SKKanGAS inh, Platelet DG rel)
C=CCn1c(-c2cc3c(s2)CCC(CC)C3)n[nH]c1=S (centres undefined)	WT yeast gro inh 74
CC(C)C1C(C#N)=C(N)SC(N)=C1C#N	PHOSPHO1 block 73
O=C(NCCO)c1nc(C(=O)c2ccc(Cl)cc2)c2ccccc2n1	none (no result: SKKanGAS inh, Platelet DG rel, TPT1 inhibitor, WT yeast gro inh, PHOSPHO1 block)
CCOC(=O)N1CCN(C(=O)Nc2sc3nc4n(c(=O)c3c2C)CCC(C)CC4)CC1 (centres undefined)	PHOSPHO1 block 74
Cc1ccc(-c2csc3nc4c5ccccc5c(NCCCN5CCOCC5)nn4c(=O)c23)cc1	WT yeast gro inh 75 (no result: Rtt109 HAT inh)
COc1ccc(S(=O)(=O)c2c(O)c3ccc(C(=O)Nc4ccc(F)cc4F)cc3[nH]c2=O)cc1	none (no result: WT yeast gro inh)
O=C(Oc1cccc(C(=S)N2CCCCC2)c1)c1ccccc1	WT yeast gro inh 60
Cc1c(C(=O)Nc2nc3ccccc3[nH]2)oc2c(Cl)cccc12	SKKanGAS inh 67 (no result: Rtt109 HAT inh)
COCCn1c(-c2ccc(Cl)cc2)cnc1SCC(=O)NCc1cccs1	PHOSPHO1 block 73.5 (no result: SKKanGAS inh, Platelet DG rel)
O=C(NCCCn1ccnc1)c1cc(Cl)cc(Cl)c1	none (no result: WT yeast gro inh)
CCN(CC(=O)Nc1ccc2c(c1)OCCO2)C(=O)/C=C/c1ccc(OC)cc1OC	PHOSPHO1 block 62 (no result: WT yeast gro inh)
O=S(=O)(NCCNc1ncc(C(F)(F)F)cc1Cl)C(F)(F)F	WT yeast gro inh 82.9
Cn1c(C(=O)N2CCc3ccccc3C2)cc2oc3ccccc3c21	WT yeast gro inh 66.4
C=CCn1c(O)c(N=NC(=S)Nc2ccccc2F)c2ccccc21	SKKanGAS inh 101
CCOc1ccccc1NC(=O)C(NCC1CCCCC1)c1ccccc1 (centres undefined)	SKKanGAS inh 54.9, WT yeast gro inh 73.9
O=C(CCSc1nc(-c2ccco2)cc(C(F)(F)F)n1)N1CCN(c2ccccc2)CC1	WT yeast gro inh 62
Cc1cc(C)c2c(N)c(C(=O)Nc3nccs3)sc2n1	none
CCCCOc1ccc(CSc2nnc(C)n2N)cc1[N+](=O)[O-]	none
Fc1ccccc1CNc1cc(Cl)cc(Cl)c1	SKKanGAS inh 73
O=[N+]([O-])c1ccccc1NCCNc1ncc(C(F)(F)F)cc1Cl	SKKanGAS inh 52.2
CC(C)CN(C(=O)c1ccc2c(c1)OCCO2)c1c(N)n(Cc2ccccc2)c(=O)[nH]c1=O	none (no result: WT yeast gro inh, PHOSPHO1 block)
CCC(C)c1ccc(NC(=S)Nc2ccc(OC)c(OC)c2)cc1 (centres undefined)	WT yeast gro inh 72
Cc1ccccc1Nc1nc(CSc2nnc(-c3ccoc3C)n2C)cs1	PHOSPHO1 block 69
O=C(Nc1nc(-c2ccccc2)cs1)c1ccco1	none (no result: WT yeast gro inh)
Cc1nc2c(C(=O)NCCC3=CCCCC3)c[nH]n2c(=O)c1Cl	PHOSPHO1 block 81.6
Cc1ccc(CN2CCN(/N=C/c3ccc(C(=O)O)cc3)CC2)c(C)c1	none
COc1ccc(C)cc1NC(=O)NC1CCCc2ccccc21 (centres undefined)	SKKanGAS inh 51 (no result: WT yeast gro inh)
CC12CCC(C)(O1)C1C(=O)N(c3nccs3)C(=O)C12 (centres undefined)	none (no result: SKKanGAS inh, Platelet DG rel, TPT1 inhibitor, WT yeast gro inh, PHOSPHO1 block)
OCCCCC#Cc1c(-c2ccsc2)sc2ccccc12	SKKanGAS inh 65 (no result: WT yeast gro inh)
CC1(C)CC(=O)C2=C(C1)c1c(ccc3ccccc13)NC2c1cc([N+](=O)[O-])cc([N+](=O)[O-])c1O (centres undefined)	SKKanGAS inh 72
CCOc1cc(/C=C2\CN(CC)C/C(=C\c3ccc(O)c(OCC)c3)C2=O)ccc1O	none (no result: WT yeast gro inh)
C/C(=N\NC(=O)COc1ccccc1-c1ccccc1)c1cccnc1	none
O=S(=O)(c1ccccc1F)N1CCN(Cc2cc3c(cc2Br)OCCO3)CC1	none (no result: SKKanGAS inh, Platelet DG rel, TPT1 inhibitor, WT yeast gro inh, PHOSPHO1 block)
N#C/C(=C(/O)c1cc2ccccc2o1)c1nc2ccccc2s1	SKKanGAS inh 61 (no result: WT yeast gro inh)
O=C(CN1CCOCC1)N/N=C/c1c(O)ccc2ccccc12	none (no result: WT yeast gro inh)
CC(C)c1ccc(S(=O)(=O)Nc2ccc(SC(F)F)cc2)cc1	WT yeast gro inh 85.0
C=CCn1c(-c2ccc(Cl)cc2)c[nH]c1=S	PHOSPHO1 block 94
CC(C)Cc1nnc(NC(=O)C2CC(=O)N(c3ccc4c(c3)OCCO4)C2)s1 (centres undefined)	none (no result: SKKanGAS inh, Platelet DG rel, TPT1 inhibitor, WT yeast gro inh, PHOSPHO1 block)
Cc1nn(CC(=O)N(C)C)c(C)c1S(=O)(=O)N1CCOCC1	none (no result: SKKanGAS inh, Platelet DG rel, TPT1 inhibitor, WT yeast gro inh, PHOSPHO1 block)
CS(=O)(=O)Oc1ccc2c(c1)O/C(=C\c1cccnc1)C2=O	none (no result: WT yeast gro inh)
O=C(Nc1ccc(Oc2cccnc2)cc1)C1CCN(Cc2cc(Cl)ccc2O)CC1	Rtt109 HAT inh 59.4 (no result: WT yeast gro inh)
O=C(NC(=S)Nc1ccccc1N1CCOCC1)c1cccs1	none
Cc1ccnc(NC(=O)c2ccc(S(=O)(=O)c3ccccc3)cc2)c1	PHOSPHO1 block 61 (no result: Rtt109 HAT inh)
C=CCn1c(-c2ccc(OC)c(OC)c2)n[nH]c1=S	none
Cc1cccn2c(=O)c3cc(C(=O)NCc4cccnc4)c(=N)n(C(C)C)c3nc12	none
